In all, about 46,000 compounds went through this assay and about 900 (2%) were called active. Another 1% or so got no clear call; they are omitted. The full list was thinned out, with actives kept by preference. A number with no mark means an inactive call. Cut-off read from the data, not from the text of the source: active = ROS induction above about 79% (passing the limit was not always enough); inconclusive = no clear call, values can overlap the other calls.

The nature of this experiment: ROS inducers in U2OS cancer cells, primary screen, cell-based, H2DCF-DA fluorescence (AID 624156).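 Note: 0% = DMSO vehicle median and 100% = reference compound median.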 Conditions: at 10 µM, active compounds read high.
`CCCn1c2ccccc2c2nnc(SCC(=O)Nc3cccc4ccccc34)nc21`: the ROS induction (% of piperlongumine) was 91.7% (active).
On to `C[C@@H]1CN([C@@H](C)CO)C(=O)Cc2cc(NC(=O)Cn3cnnn3)ccc2O[C@@H]1CN(C)S(=O)(=O)c1cn(C)cn1`, for which the ROS induction (% of piperlongumine) was 4.76%.
In the case of `CCOC(=O)c1c(C)n(C)c2ccccc12` it was -3.38%; in that of `Cc1cc(C(C)(C)C)cc(S(=O)(=O)Nc2ccc(C(=O)N3CCC(C)CC3)cc2)c1C`, 5.57%; in that of `CC1C=CCC2C(=O)N(c3cccc(Cl)c3)C(=O)C12` (centres undefined), -5.69%.
On to `O=C(O)c1ccc(S(=O)(=O)c2ccc(Cl)cc2)cc1`, for which the ROS induction (% of piperlongumine) was -2.87%.
Regarding `O=C(CSc1nc2c(sc3ccccc32)c(=O)n1Cc1ccccc1)NCCC1=CCCCC1`, the ROS induction (% of piperlongumine) is -2.88%.
As for `O=C1O[C@@H](c2ccccc2)[C@@H](c2ccccc2)N2[C@@H](c3ccccc3OCCO)[C@]3(C(=O)Nc4ccccc43)[C@@H](C(=O)N3CCCCCCC3)[C@H]12`, the ROS induction (% of piperlongumine) is 108% (active).
Turning to `O=C(N1CCCCC1)[C@@]1(CCS(=O)(=O)c2ccccc2)N=C(c2ccc(OCCCO)cc2)O[C@H]1c1ccccc1`, the ROS induction (% of piperlongumine) is 97.7% (active).
On to `O=c1c2ccccc2nc(SCc2cccc(F)c2)n1C1CC1`, for which the ROS induction (% of piperlongumine) is 17.8%.
In the case of `Cc1cccc(N2CCN(C(=O)CCn3c(=S)[nH]c4cc5c(cc4c3=O)OCO5)CC2)c1C`, the ROS induction (% of piperlongumine) was 8.61%.
For `C[C@@H]1CN([C@@H](C)CO)C(=O)Cc2cc(NC(=O)Cc3ccccc3)ccc2O[C@@H]1CN(C)Cc1ccc(Oc2ccccc2)cc1`, the ROS induction (% of piperlongumine) was 115% (active).
In the case of `Cc1ccc(-n2c(SCC(=O)Nc3cccc(C)c3C)nc3ccccc3c2=O)cc1` it was -0.837%.
For the molecule `CCc1ccc(OCC(N)=O)cc1`, the ROS induction (% of piperlongumine) is 18.8%.
The value for `CCCC(O)C#Cc1cnc2c(c1)C(=O)N([C@H](C)CO)C[C@H](C)[C@H](CN(C)S(=O)(=O)c1ccc(C#N)cc1)O2` (some centres undefined) was -0.235%; that for `Cn1c(=O)c2c(nc(SCC(=O)NC(C)(C)C)n2Cc2ccccc2F)n(C)c1=O` was 0.779%; that for `Cc1cccc(NC(=S)N2CCn3cccc3C2c2cccs2)c1` (centres undefined) was -3.68%.
On to `CN(C(=O)c1noc2c1CSc1ccccc1-2)c1cccc(C(F)(F)F)c1`, for which the ROS induction (% of piperlongumine) is -4.5%.
The value for `COc1cccc(CNS(=O)(=O)c2ccc3[nH]c(=O)ccc3c2)c1` was -8.9%.
With `O=C(NC1CCCCCCC1)c1cccs1`, the ROS induction (% of piperlongumine) was -3.89%.
On to `O=C(CCCCC(=O)N/N=C/c1ccc[nH]1)NO`, for which the ROS induction (% of piperlongumine) was -11.8%.
For `CC[N+]1=C(C)C(C)(C)c2cc(-c3ccccc3)ccc21`, the ROS induction (% of piperlongumine) was 52.6%.
With `CCOc1ccc2c(=O)c(Oc3ccccc3Br)coc2c1`, the ROS induction (% of piperlongumine) is 0.931%.
Consider `C=CCNC(=O)[C@H]1[C@@H]2C(=O)O[C@@H](c3ccccc3)[C@@H](c3ccccc3)N2[C@@H](c2ccccc2OCCO)[C@]12C(=O)N(C(=O)OCCOC)c1ccc(C#Cc3ccc(OC)cc3)cc12`, for which the ROS induction (% of piperlongumine) was 15.7%.
Regarding `Cc1cc(C(=O)Nc2cccc3c2O[C@@H](CN(C)Cc2ccc(C(=O)Nc4ccccc4N)cc2)[C@H](C)CN([C@@H](C)CO)C3=O)n(C)n1`, the ROS induction (% of piperlongumine) is 29%.
The value for `C=CC[C@]1(C(=O)NCC(O)CO)N=C(c2ccc(OCCCO)cc2)O[C@H]1c1ccccc1` (some centres undefined) was 30.5%; that for `O=C(Nc1cccc(-c2nc3ccccc3o2)c1)c1ccc(Br)cc1` was 4.05%.
On to `Cc1noc(C)c1NC(=O)NCc1ccc2c(c1)OCO2`, for which the ROS induction (% of piperlongumine) is -1.2%.
`c1ccc(Cc2nc3c4c5c(sc4ncn3n2)CCCC5)cc1`: the ROS induction (% of piperlongumine) is 20.6%.
For `COc1ccc(OC)c(NC(=O)CSc2n[nH]c(-c3ccncc3)n2)c1`, the ROS induction (% of piperlongumine) was 148% (active).
As for `CCOC(=O)CCSc1nnc2c3ccccc3n(C)c2n1`, the ROS induction (% of piperlongumine) is 39.9%.
Consider `O=C(Nc1ccccc1)Nc1ccccc1C(=O)N1CCOCC1`, for which the ROS induction (% of piperlongumine) is -0.785%.
For the molecule `CCc1cccc(O[C@@H]2O[C@@H]3COC(c4ccccc4)O[C@H]3[C@H](O)[C@H]2NC(C)=O)c1` (some centres undefined), the ROS induction (% of piperlongumine) was -15.2%.
With `COC(=O)c1c(C)nc(C)c(C(=O)OC)c1-c1csc(S(=O)(=O)/N=C/N(C)C)c1`, the ROS induction (% of piperlongumine) is -10.2%.
As for `COc1cc2c(cc1NC(=O)CCC1CCCCC1)oc1ccccc12`, the ROS induction (% of piperlongumine) is -18.8%.
On to `Cc1noc(C)c1NC(=O)N(C)C[C@@H]1Oc2ccc(NC(=O)Nc3ccc(C(F)(F)F)cc3)cc2C(=O)N([C@H](C)CO)C[C@@H]1C`, for which the ROS induction (% of piperlongumine) was -6.13%.
With `CC(C)(C)C(=O)CSc1nc2ccccc2c(=O)n1CC1CC1`, the ROS induction (% of piperlongumine) is 120% (active).
Take `O=C1CSc2ccccc2N1Cc1ccc(Cl)cc1`: the ROS induction (% of piperlongumine) was 2.65%.
Take `CC(CN1CCCC1)OC(=O)c1cc(C(C)(C)C)cc(C(C)(C)C)c1` (centres undefined): the ROS induction (% of piperlongumine) was 21.6%.
For `CC(C)NC(=O)N(C)C[C@H]1Oc2ccc(NS(=O)(=O)c3cn(C)cn3)cc2CC(=O)N([C@@H](C)CO)C[C@H]1C`, the ROS induction (% of piperlongumine) is 1.5%.
On to `C=CCn1c2ccccc2c2nnc(SCCCC(=O)c3ccc(F)cc3)nc21`, for which the ROS induction (% of piperlongumine) is 81.9% (active).
In the case of `Cn1c(=O)c2c(nc(SCC(=O)Nc3ccccc3F)n2Cc2ccccc2)n(C)c1=O`, the ROS induction (% of piperlongumine) was 11.1%.
As for `Cc1ccc(S(=O)(=O)N(C)C[C@H]2Oc3ccc(NC(=O)Cc4cn(C)c5ccccc45)cc3CC(=O)N([C@@H](C)CO)C[C@H]2C)cc1`, the ROS induction (% of piperlongumine) was 109% (active).
In the case of `Cc1ccc(Nc2nc(C)cc(C)c2C(N)=O)cc1`, the ROS induction (% of piperlongumine) is 19.7%.
On to `CNC[C@@H]1Oc2c(NC(=O)Nc3ccccc3)cccc2C(=O)N([C@@H](C)CO)C[C@@H]1C`, for which the ROS induction (% of piperlongumine) is -4.47%.
As for `Cc1ccc2nc(C)c3c(c2c1)N(c1ccccc1)CC3`, the ROS induction (% of piperlongumine) was 50.9%.
The value for `O=C(CSc1nnc(-c2ccccc2)c(-c2ccccc2)n1)Nc1ccccc1` was -5.87%.
`CC(C)C1N=C2c3ccccc3N=C(SCC(=O)c3ccc(Br)cc3)N2C1=O` (centres undefined): the ROS induction (% of piperlongumine) is 63.2%.
For the molecule `COC(=O)c1ccc(NCc2cc(O)ccc2O)cc1`, the ROS induction (% of piperlongumine) was 10.2%.

The record behind these values is PubChem BioAssay AID624156 (Broad Institute, 2012).
